# Reference: PubChem BioAssay AID1159580 (chemical genetic matrix, 2015)
# About 2,000 (36%) of roughly 5,500 compounds were called active. Roughly 18% stayed inconclusive and do not appear here. This is one part of the list. A number with no mark means an inactive call. Cut-off read from the data, not from the text of the source: active = normalized growth mostly below about 0.91 (no sharp cut-off); inconclusive = no clear call, values can overlap the other calls; inactive = mostly above about 0.92.
# Assay: chemical genetic growth profiling, strain panel (AID 1159580);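 note: tested at 20 µM; growth read once vehicle control cultures reached saturation at 30 °C; 1 = growth at the plate median or of vehicle wells; lower values mean less growth of the strain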
# Conditions: growth OD
smiles,measurement,setting,value
COc1c(C(C)C)oc2cc3oc(=O)ccc3cc12,normalized growth,"S. cerevisiae deletion strains, locus YBR021W, strain FUR4, hits give low values",0.915
same,normalized growth,"S. cerevisiae deletion strains, locus YBR229C, strain ROT2, hits give low values",0.987
same,normalized growth,"S. cerevisiae deletion strains, locus YCL029C, strain bik1, hits give low values",0.839 (active)
same,normalized growth,"S. cerevisiae deletion strains, locus YDL035C, strain GPR1, hits give low values",0.749 (active)
same,normalized growth,"S. cerevisiae deletion strains, locus YDL074C, strain BRE1, hits give low values",0.721 (active)
same,normalized growth,"S. cerevisiae deletion strains, locus YDL101C, strain DUN1, hits give low values",0.918
same,normalized growth,"S. cerevisiae deletion strains, locus YDL185W, strain tfp1, hits give low values",0.933
same,normalized growth,"S. cerevisiae deletion strains, locus YDL192W, strain arf1, hits give low values",0.894 (active)
same,normalized growth,"S. cerevisiae deletion strains, locus YDR101C, strain arx1, hits give low values",0.929
same,normalized growth,"S. cerevisiae deletion strains, locus YDR162C, strain NBP2, hits give low values",0.826 (active)
same,normalized growth,"S. cerevisiae deletion strains, locus YDR318W, strain mcm21, hits give low values",0.89 (active)
same,normalized growth,"S. cerevisiae deletion strains, locus YDR388W, hits give low values",0.935
same,normalized growth,"S. cerevisiae deletion strains, locus YDR502C, strain sam2, hits give low values",0.873 (active)
same,normalized growth,"S. cerevisiae deletion strains, locus YEL061C, strain CIN8, hits give low values",0.933
same,normalized growth,"S. cerevisiae deletion strains, locus YER110C, hits give low values",0.914
same,normalized growth,"S. cerevisiae deletion strains, locus YER155C, strain BEM2, hits give low values",0.972
same,normalized growth,"S. cerevisiae deletion strains, locus YER167W, strain BCK2, hits give low values",0.921
same,normalized growth,"S. cerevisiae deletion strains, locus YGL078C, strain dbp3, hits give low values",0.911 (active)
same,normalized growth,"S. cerevisiae deletion strains, locus YGL086W, strain mad1, hits give low values",0.883 (active)
same,normalized growth,"S. cerevisiae deletion strains, locus YGL248W, strain PDE1, hits give low values",0.869 (active)
same,normalized growth,"S. cerevisiae deletion strains, locus YGR135W, strain pre9, hits give low values",0.779 (active)
same,normalized growth,"S. cerevisiae deletion strains, locus YGR252W, strain gcn5, hits give low values",0.55 (active)
same,normalized growth,"S. cerevisiae deletion strains, locus YHR030C, strain SLT2, hits give low values",0.885 (active)
same,normalized growth,"S. cerevisiae deletion strains, locus YHR079C, strain IRE1 (second series), hits give low values",0.954
same,normalized growth,"S. cerevisiae deletion strains, locus YHR094C, strain hxt1, hits give low values",0.967
same,normalized growth,"S. cerevisiae deletion strains, locus YHR129C, strain ARP1, hits give low values",0.901 (active)
same,normalized growth,"S. cerevisiae deletion strains, locus YHR200W, strain rpn10, hits give low values",0.915 (active)
same,normalized growth,"S. cerevisiae deletion strains, locus YIL066C, strain RNR3, hits give low values",0.801 (active)
same,normalized growth,"S. cerevisiae deletion strains, locus YIL073C, strain SPO22, hits give low values",0.838
same,normalized growth,"S. cerevisiae deletion strains, locus YIL125W, strain kgd1, hits give low values",0.971
same,normalized growth,"S. cerevisiae deletion strains, locus YIR030C, strain dcg1, hits give low values",0.941
same,normalized growth,"S. cerevisiae deletion strains, locus YJL095W, strain BCK1, hits give low values",0.722 (active)
same,normalized growth,"S. cerevisiae deletion strains, locus YJL134W, strain LCB3, hits give low values",0.983
same,normalized growth,"S. cerevisiae deletion strains, locus YJL168C, strain set2, hits give low values",0.957
same,normalized growth,"S. cerevisiae deletion strains, locus YJL187C, strain SWE1 (second series), hits give low values",0.883
same,normalized growth,"S. cerevisiae deletion strains, locus YJR043C, strain POL32, hits give low values",0.764 (active)
same,normalized growth,"S. cerevisiae deletion strains, locus YJR075W, strain HOC1, hits give low values",0.877 (active)
same,normalized growth,"S. cerevisiae deletion strains, locus YKL009W, strain mrt4, hits give low values",0.745 (active)
same,normalized growth,"S. cerevisiae deletion strains, locus YKL068W, hits give low values",0.965
same,normalized growth,"S. cerevisiae deletion strains, locus YKL085W, strain MDH1 (second series), hits give low values",0.958
same,normalized growth,"S. cerevisiae deletion strains, locus YKL085W, strain MDH1, hits give low values",0.958
same,normalized growth,"S. cerevisiae deletion strains, locus YKR001C, strain vps1, hits give low values",0.777 (active)
same,normalized growth,"S. cerevisiae deletion strains, locus YLR039C, strain RIC1, hits give low values",0.944
same,normalized growth,"S. cerevisiae deletion strains, locus YLR058C, strain SHM2, hits give low values",0.932
same,normalized growth,"S. cerevisiae deletion strains, locus YLR102C, strain apc9, hits give low values",0.946
same,normalized growth,"S. cerevisiae deletion strains, locus YLR262C, strain YPT6, hits give low values",0.971
same,normalized growth,"S. cerevisiae deletion strains, locus YLR268W, strain sec22, hits give low values",0.888
same,normalized growth,"S. cerevisiae deletion strains, locus YLR330W, strain CHS5, hits give low values",0.874 (active)
same,normalized growth,"S. cerevisiae deletion strains, locus YLR342W, strain FKS1 (second series), hits give low values",0.661 (active)
same,normalized growth,"S. cerevisiae deletion strains, locus YLR371W, strain rom2, hits give low values",0.951
same,normalized growth,"S. cerevisiae deletion strains, locus YLR418C, strain cdc73, hits give low values",0.703 (active)
same,normalized growth,"S. cerevisiae deletion strains, locus YML016C, strain PPZ1, hits give low values",0.958
same,normalized growth,"S. cerevisiae deletion strains, locus YML032C, strain rad52, hits give low values",0.855 (active)
same,normalized growth,"S. cerevisiae deletion strains, locus YML124C, strain tub3, hits give low values",0.96
same,normalized growth,"S. cerevisiae deletion strains, locus YMR078C, strain ctf18, hits give low values",0.945
same,normalized growth,"S. cerevisiae deletion strains, locus YMR223W, strain ubp8, hits give low values",0.9 (active)
same,normalized growth,"S. cerevisiae deletion strains, locus YMR263W, strain SAP30, hits give low values",0.887 (active)
same,normalized growth,"S. cerevisiae deletion strains, locus YMR307W, strain GAS1, hits give low values",0.743
same,normalized growth,"S. cerevisiae deletion strains, locus YNL067W, strain RPL9B, hits give low values",0.862 (active)
same,normalized growth,"S. cerevisiae deletion strains, locus YNL153C, strain GIM3, hits give low values",0.859 (active)
same,normalized growth,"S. cerevisiae deletion strains, locus YNL233W, strain BNI4, hits give low values",0.806 (active)
same,normalized growth,"S. cerevisiae deletion strains, locus YNL250W, strain rad50, hits give low values",0.932
same,normalized growth,"S. cerevisiae deletion strains, locus YNL271C, strain bni1, hits give low values",0.889 (active)
same,normalized growth,"S. cerevisiae deletion strains, locus YNL298W, strain CLA4, hits give low values",0.802 (active)
same,normalized growth,"S. cerevisiae deletion strains, locus YNL307C, strain MCK1, hits give low values",0.51 (active)
same,normalized growth,"S. cerevisiae deletion strains, locus YNR052C, strain pop2, hits give low values",0.884 (active)
same,normalized growth,"S. cerevisiae deletion strains, locus YOL012C, strain htz1",1.16
same,normalized growth,"S. cerevisiae deletion strains, locus YOL147C, strain pex11, hits give low values",0.935
same,normalized growth,"S. cerevisiae deletion strains, locus YOR061W, strain CKA2, hits give low values",0.91
same,normalized growth,"S. cerevisiae deletion strains, locus YOR069W, strain VPS5, hits give low values",0.967
same,normalized growth,"S. cerevisiae deletion strains, locus YOR136W, strain idh2, hits give low values",0.943
same,normalized growth,"S. cerevisiae deletion strains, locus YOR144C, strain elg1, hits give low values",0.963
same,normalized growth,"S. cerevisiae deletion strains, locus YOR184W, strain ser1, hits give low values",0.828 (active)
same,normalized growth,"S. cerevisiae deletion strains, locus YOR316C, strain cot1, hits give low values",0.957
same,normalized growth,"S. cerevisiae deletion strains, locus YPL055C, strain LGE1, hits give low values",0.755 (active)
same,normalized growth,"S. cerevisiae deletion strains, locus YPR119W, strain clb2, hits give low values",0.957
same,normalized growth,"S. cerevisiae deletion strains, locus YPR141C, strain kar3, hits give low values",0.952
same,normalized growth,"S. cerevisiae deletion strains, locus YPR163C, strain tif3, hits give low values",0.769 (active)
same,normalized growth,"S. cerevisiae deletion strains, locus YPR167C, strain met16, hits give low values",0.895 (active)
same,normalized growth,"S. cerevisiae deletion strains, strain wtn01, hits give low values",0.887 (active)
same,normalized growth,"S. cerevisiae strains, strain wild type, hits give low values",0.899 (active)
